SRC3 TRFRET art: TR-FRET detection interference compounds, artefact control for PPARgamma SRC-3 recruitment agonists, biochemical, TR-FRET ratio; TR-FRET artefact counter-screen, PPARgamma/SRC-3 format; active compounds read high; TR-FRET ratio at 8 µM; 0.39% of 99,000 active; AID 1048, 2008; in the data active = TR-FRET ratio above about 2000
PPARg SRC1 recr: PPARgamma agonists recruiting SRC-1 coactivator, primary screen, biochemical; Peroxisome proliferator-activated receptor gamma (Homo sapiens), P37231; PPARgamma-SRC-1 coactivator recruitment biochemical assay; activation, % at 8 µM; 0.41% of 200,000 active; in the data active = activation above about 19%
SRC2 TRFRET art: TR-FRET signal artefacts, primary screen, artefact control for PPARgamma SRC-2 agonist project, biochemical | TR-FRET artefact counter-screen; active compounds read high | 0.4% of 200,000 active | TR-FRET ratio at 8 µM; in the data active = TR-FRET ratio above about 2000
SRC1 TRFRET art: TR-FRET detection interference compounds, primary screen, artefact control for PPARgamma SRC-1 recruitment agonists, biochemical, TR-FRET emission ratio; TR-FRET detection artefact counter-screen; active compounds read high; TR-FRET ratio at 8 µM; 0.34% of 99,000 active; in the data active = TR-FRET ratio above about 2300
PPARg SRC-3 ag: PPARgamma agonists recruiting SRC-3 coactivator, primary screen, biochemical; activation, % at 8 µM; biochemical PPARgamma/SRC-3 coactivator recruitment assay; Peroxisome proliferator-activated receptor gamma (Homo sapiens), P37231; 0.26% of 200,000 active; AID 731, 2007; in the data active = activation above about 23%
PPARg SRC2 recr: agonists of PPARg-SRC-2 recruitment, primary screen, biochemical, HTS; Peroxisome proliferator-activated receptor gamma (Homo sapiens), P37231; PPARgamma LBD-SRC-2 recruitment; activation, % at 8 µM; AID 1032, 2008; 0.34% of 200,000 active
PPARg SRC2 ag: agonists of PPARgamma SRC-2 coactivator recruitment, confirmation, biochemical, HTS. shares compounds with PPARg SRC-3 ag. biochemical SRC-2 recruitment by PPARgamma. activation, % at 8 µM. 52% of 790 active. AID 1297, 2008
PPARg SRC1 conf: PPARgamma agonists recruiting SRC-1 coactivator, confirmation, biochemical | shares compounds with PPARg SRC-3 ag | PPARgamma–SRC-1 coactivator recruitment biochemical assay | activation, % at 8 µM | 43% of 790 active; in the data active = activation above about 20%
PPARg SRC3 ag: PPARgamma-driven SRC-3 coactivator recruitment agonists, confirmation, biochemical | activation, % at 8 µM | 29% of 790 active | biochemical PPARgamma-SRC-3 coactivator recruitment, agonist mode | AID 1301, 2008 | shares compounds with PPARg SRC-3 ag; in the data active = activation above about 24%
Large screens that a line does not name were inactive (follow-up assays come after a bar, where shown). Sampled rows, rich in hits. Any-hit rate of the full collection: about 0.9%. Cut-off read from the data, not from the text of the source, unless noted: active = activation above about 22%; inactive = the rest.

O=C(Cc1ccccc1[N+](=O)[O-])NCc1ccc2c(c1)OCO2	SRC1 TRFRET art 2325
CN(C)c1ccc(N/C=C/C(=O)c2ccc(F)cc2)cc1	PPARg SRC-3 ag 26.5 (no result: SRC3 TRFRET art, SRC1 TRFRET art) | PPARg SRC2 ag inactive | PPARg SRC1 conf inactive | PPARg SRC3 ag inactive
CN(C)c1ccc(N/C=C/C(=O)c2ccco2)cc1	PPARg SRC2 recr 24.0 (no result: SRC3 TRFRET art, SRC1 TRFRET art) | PPARg SRC2 ag inactive | PPARg SRC1 conf inactive | PPARg SRC3 ag inactive
Cc1ccc(-c2cc(-c3n[nH]c(=S)o3)c3ccccc3n2)cc1	none
CN(C)c1nc(C=C(C#N)C#N)c(Cl)n1-c1ccc(F)cc1	none
Nc1nc(C2CCCN2S(=O)(=O)c2ccc(Cl)cc2)cs1 (stereo not drawn)	PPARg SRC1 recr 21 (no result: SRC3 TRFRET art, SRC1 TRFRET art)
Oc1ccc(N=Cc2cc(Br)c(N3CCOCC3)o2)cc1	none
[O-][N+]1=c2ccc(Nc3ccccc3)cc2=NC12CCCCC2	PPARg SRC1 recr 24, PPARg SRC-3 ag 28 (no result: SRC3 TRFRET art, SRC1 TRFRET art) | PPARg SRC2 ag 22 | PPARg SRC1 conf inactive | PPARg SRC3 ag inactive
COc1ccc(N2C(=O)CC(Nc3ccc(C(=O)O)cc3)C2=O)cc1OC (stereo not drawn)	none
CCOc1ccc(C2C([N+](=O)[O-])=C(C)N(C)C(=O)N2C)cc1OC (stereo not drawn)	none
COc1cc(-c2nc3ccccn3c2/N=C/c2cccc(OC)c2O)ccc1O	SRC2 TRFRET art 2175
COc1ccc(N2CCN(C(=O)C3(C)CC3(Cl)Cl)CC2)cc1 (stereo not drawn)	none
CSc1nc2ccc3nc(NC(=O)c4cccs4)sc3c2s1	PPARg SRC1 recr 41 (no result: SRC3 TRFRET art, SRC1 TRFRET art)
Cc1ccccc1N1C(=O)CC(Sc2nnc(-c3ccccc3)o2)C1=O (stereo not drawn)	PPARg SRC1 recr 42, PPARg SRC-3 ag 57, PPARg SRC2 recr 43 (no result: SRC3 TRFRET art, SRC1 TRFRET art) | PPARg SRC2 ag 48 | PPARg SRC1 conf 36 | PPARg SRC3 ag 31
Nc1c(C(=O)Nc2ccc(F)cc2)sc2nc(-c3ccco3)ccc12	none (no result: SRC3 TRFRET art, SRC1 TRFRET art)
CC(C)c1nnc(N2C(=O)C(O)=C(C(=O)c3cccs3)C2c2ccccc2)s1 (stereo not drawn)	SRC3 TRFRET art 2283, PPARg SRC1 recr 38, SRC2 TRFRET art 2400, SRC1 TRFRET art 2598, PPARg SRC2 recr 31 | PPARg SRC2 ag inactive | PPARg SRC1 conf inactive | PPARg SRC3 ag inactive
COc1ccccc1/C=C/C1=NC(=C\C=C/c2ccccc2)/C(=O)O1	PPARg SRC-3 ag 41 | PPARg SRC2 ag inactive | PPARg SRC1 conf inactive | PPARg SRC3 ag inactive
COc1cccc(C(=O)C2CCCN(C(=O)CCC3=NNC(=O)CC3)C2)c1 (stereo not drawn)	none
O=C(c1cc2c(s1)-c1ccccc1OC2)N1CCN(c2ccccn2)CC1	PPARg SRC1 recr 30, SRC2 TRFRET art 2008, PPARg SRC-3 ag 30, PPARg SRC2 recr 22 (no result: SRC3 TRFRET art, SRC1 TRFRET art) | PPARg SRC2 ag 34 | PPARg SRC1 conf 30 | PPARg SRC3 ag inactive
CCCCn1[nH]c(-c2ccccc2)cc1=O	none
Cc1cc(N2CCC(C(=O)NC3CC3)CC2)nc(-c2ccccc2)n1	none (no result: SRC3 TRFRET art, SRC1 TRFRET art)
CCN1C(=O)/C(=C/C=C2/SCCN2C)SC1=S	none (no result: SRC3 TRFRET art, SRC1 TRFRET art)
Cc1ccc(NC(=O)CSc2nnc(-c3ccccc3Br)o2)cc1C	none (no result: SRC3 TRFRET art, SRC1 TRFRET art)
Cc1ccc(C)n1-c1ccc(-c2nnc3n2CCCCC3)s1	PPARg SRC1 recr 27 (no result: SRC3 TRFRET art, SRC1 TRFRET art) | PPARg SRC2 ag 23 | PPARg SRC1 conf 22 | PPARg SRC3 ag inactive
COc1ccccc1C(=O)NCC1(c2ccccc2)CCCC1	none
CCOC(=O)CC(=O)CSc1ncnc2c1oc1ccccc12	PPARg SRC1 recr 96.5, SRC2 TRFRET art 3929, PPARg SRC-3 ag 138.2, PPARg SRC2 recr 87.2 (no result: SRC3 TRFRET art, SRC1 TRFRET art) | PPARg SRC2 ag 55.1 | PPARg SRC1 conf 36.0 | PPARg SRC3 ag 37.0
O=C(C1=C(O)C(=O)N(CCCN2CCOCC2)C1c1ccncc1)c1cc2ccccc2o1 (stereo not drawn)	SRC3 TRFRET art 2068, PPARg SRC1 recr 23, SRC1 TRFRET art 2425 | PPARg SRC2 ag 25 | PPARg SRC1 conf inactive | PPARg SRC3 ag inactive
Nc1c(C(=O)Nc2ccc(Br)cc2)sc2nc(-c3ccco3)ccc12	PPARg SRC2 recr 23 (no result: SRC3 TRFRET art, SRC1 TRFRET art) | PPARg SRC2 ag inactive | PPARg SRC1 conf inactive | PPARg SRC3 ag inactive
N#Cc1cc2ccccc2nc1SCC(=O)Nc1ccc(S(=O)(=O)N2CCCC2)cc1	PPARg SRC1 recr 19, SRC2 TRFRET art 3014 (no result: SRC3 TRFRET art, SRC1 TRFRET art) | PPARg SRC2 ag inactive | PPARg SRC1 conf inactive | PPARg SRC3 ag inactive
COCC(=O)NC1CCN(S(=O)(=O)c2cccc(C(C)=O)c2)CC1	none
Cc1nc2cc(C(=O)O)ccc2n1-c1ccc(F)cc1F	none (no result: SRC3 TRFRET art, SRC1 TRFRET art)
CCOC(=O)c1sc(C)c2c1NC1(CCCCC1)NC2=O	none (no result: SRC3 TRFRET art, SRC1 TRFRET art)
COCCN1C(=O)C(O)=C(C(=O)c2cccs2)C1c1ccccc1 (stereo not drawn)	PPARg SRC1 recr 19 (no result: SRC3 TRFRET art, SRC1 TRFRET art) | PPARg SRC2 ag inactive | PPARg SRC1 conf inactive | PPARg SRC3 ag inactive
N/C(=N\OC(=O)COc1ccc(Br)cc1Cl)c1ccccn1	none
